Experimental data from PubChem BioAssay (NCI).
Compounds without any hit were thinned out: in the full panel of roughly 83,000, 20% have a hit.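 How to read the values: 0–100, growth inhibition (40 = 60% inhibited); 0, no net growth; -100 to 0, cell death (-40 = 40% of starting cells died; -100 = all dead).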 Active and inactive are the calls of the source. The calls were made as follows: active = growth percent below 10; inactive = the rest.

How the values were obtained:
Experiment in all cases: NCI-60 one-dose screen, 48 h (100 = growth as untreated, 0 = no growth, -100 = all killed)
Details in all cases: 10 µM unless noted
RPMI-8226 leukemia = system: RPMI-8226 leukemia
OVCAR-8 ovarian = system: OVCAR-8 ovarian
OVCAR-5 ovarian = system: OVCAR-5 ovarian
OVCAR-4 ovarian = system: OVCAR-4 ovarian
SK-OV-3 ovarian = system: SK-OV-3 ovarian
IGROV1 ovarian = system: IGROV1 ovarian
OVCAR-3 ovarian = system: OVCAR-3 ovarian
HS 578T breast = system: HS 578T breast
NCI/ADR-RES ovarian = system: NCI/ADR-RES ovarian
T-47D breast = system: T-47D breast
BT-549 breast = system: BT-549 breast
MDA-MB-435 melanoma = system: MDA-MB-435 melanoma
SW-620 colon = system: SW-620 colon
MCF7 breast = system: MCF7 breast
HCT-116 colon = system: HCT-116 colon
HCC-2998 colon = system: HCC-2998 colon
KM12 colon = system: KM12 colon

Measured: growth

Cc1nn(-c2ccccc2)c(N2CCOCC2)c1/C=N/N=c1\sc2ccccc2n1C
inactive: RPMI-8226 leukemia 52.9% | OVCAR-8 ovarian 93.9% | OVCAR-5 ovarian 82% | OVCAR-4 ovarian 98.6% | SK-OV-3 ovarian 76.9% | IGROV1 ovarian 89.5% | OVCAR-3 ovarian 104% | HS 578T breast 91.2% | NCI/ADR-RES ovarian 94.9% | T-47D breast 51.7% | BT-549 breast 81.5% | MDA-MB-435 melanoma 92.1% | SW-620 colon 82.7% | MCF7 breast 68.5% | HCT-116 colon 49.6% | HCC-2998 colon 106% | KM12 colon 81.4%

CCCC1C(C(=O)OCC)=C(N)Oc2cc(O)ccc21 (configuration not stated)
inactive: RPMI-8226 leukemia 98.5% | OVCAR-8 ovarian 107% | OVCAR-5 ovarian 108% | OVCAR-4 ovarian 89.3% | SK-OV-3 ovarian 88.3% | IGROV1 ovarian 76.4% | OVCAR-3 ovarian 96.6% | HS 578T breast 101% | NCI/ADR-RES ovarian 94.3% | T-47D breast 88.8% | BT-549 breast 94% | SW-620 colon 97.1% | MCF7 breast 103% | HCT-116 colon 88.3% | KM12 colon 98.2%

Cc1cc2cc3cc(C)c(N)cc3[n+](C)c2cc1N
active: RPMI-8226 leukemia -1.31% | OVCAR-8 ovarian 1.23% | OVCAR-3 ovarian 1.65% | HS 578T breast 9.56% | T-47D breast 8.77% | BT-549 breast 9.11% | MDA-MB-435 melanoma 9.46% | SW-620 colon 9.45% | MCF7 breast 8.32% | HCT-116 colon 3.49% | HCC-2998 colon 9.7% | KM12 colon 5.06%
inactive: OVCAR-5 ovarian 46.2% | OVCAR-4 ovarian 10% | SK-OV-3 ovarian 26% | IGROV1 ovarian 16.1% | NCI/ADR-RES ovarian 48.5%

COc1cc2nc(-c3ccc(C#N)cc3)[nH]c(=O)c2cc1OC
inactive: RPMI-8226 leukemia 135% | OVCAR-8 ovarian 102% | OVCAR-5 ovarian 102% | OVCAR-4 ovarian 113% | SK-OV-3 ovarian 112% | IGROV1 ovarian 113% | OVCAR-3 ovarian 109% | HS 578T breast 106% | NCI/ADR-RES ovarian 98.7% | T-47D breast 112% | BT-549 breast 293% | MDA-MB-435 melanoma 103% | SW-620 colon 110% | MCF7 breast 100% | HCT-116 colon 94.3% | HCC-2998 colon 83.1% | KM12 colon 111%

O=CNc1cc(Cl)cc(Cl)c1
inactive: RPMI-8226 leukemia 99.1% | OVCAR-8 ovarian 99.8% | OVCAR-5 ovarian 97.5% | OVCAR-4 ovarian 113% | SK-OV-3 ovarian 115% | IGROV1 ovarian 103% | OVCAR-3 ovarian 123% | HS 578T breast 111% | NCI/ADR-RES ovarian 108% | T-47D breast 100% | BT-549 breast 99.4% | MDA-MB-435 melanoma 107% | SW-620 colon 103% | MCF7 breast 98.3% | HCT-116 colon 100% | KM12 colon 101%

CCc1nc(C)cn1C(=O)OCc1nc2nc(Cl)nc(N3CCOCC3)c2[nH]1
inactive: SK-OV-3 ovarian 70% | HCC-2998 colon 26.5% | KM12 colon 20.8%
active: RPMI-8226 leukemia -33.1% | OVCAR-8 ovarian -13.7% | OVCAR-5 ovarian -48.9% | OVCAR-4 ovarian -33.9% | IGROV1 ovarian -48.1% | OVCAR-3 ovarian -80.9% | HS 578T breast -6.6% | NCI/ADR-RES ovarian 2.83% | T-47D breast -47.9% | BT-549 breast -18.8% | MDA-MB-435 melanoma -73.6% | SW-620 colon -47.9% | MCF7 breast -22.4% | HCT-116 colon -71.5%

O=C(N/N=C/c1ccc(O)c(O)c1)c1sc2ccccc2c1Cl
inactive: RPMI-8226 leukemia 16.6% | OVCAR-8 ovarian 90.4% | OVCAR-5 ovarian 100% | OVCAR-4 ovarian 92.7% | SK-OV-3 ovarian 75.7% | IGROV1 ovarian 64.1% | OVCAR-3 ovarian 96.9% | HS 578T breast 84.4% | NCI/ADR-RES ovarian 83.7% | T-47D breast 62.3% | BT-549 breast 84.4% | MDA-MB-435 melanoma 88.7% | SW-620 colon 75.2% | MCF7 breast 54.4% | HCT-116 colon 80% | HCC-2998 colon 96.5% | KM12 colon 89%

CCCCCOc1ccc(/C=N/Nc2cc(C)nc3ccc(Br)cc23)cc1
inactive: OVCAR-5 ovarian 106% | SK-OV-3 ovarian 102% | HS 578T breast 85.5% | NCI/ADR-RES ovarian 63.6% | T-47D breast 83.4% | BT-549 breast 103%
active: RPMI-8226 leukemia -8.25% | OVCAR-8 ovarian -46.3% | OVCAR-4 ovarian 4.88% | IGROV1 ovarian -11.7% | OVCAR-3 ovarian -83.2% | MDA-MB-435 melanoma -46.9% | SW-620 colon -61.2% | MCF7 breast -73% | HCT-116 colon -79.9% | HCC-2998 colon -58.3% | KM12 colon -65.5%

CSc1nnc2c(=O)n(C)c(=O)n(C)c2n1
inactive: RPMI-8226 leukemia 75.8% | OVCAR-8 ovarian 106% | OVCAR-5 ovarian 100% | OVCAR-4 ovarian 105% | SK-OV-3 ovarian 103% | IGROV1 ovarian 101% | OVCAR-3 ovarian 144% | HS 578T breast 86.6% | NCI/ADR-RES ovarian 101% | T-47D breast 97.5% | BT-549 breast 96.4% | MDA-MB-435 melanoma 95.2% | SW-620 colon 96.1% | MCF7 breast 97.8% | HCT-116 colon 106% | HCC-2998 colon 105% | KM12 colon 93.6%

COc1nccnn1
inactive: RPMI-8226 leukemia 70.1% | OVCAR-8 ovarian 111% | OVCAR-5 ovarian 101% | OVCAR-4 ovarian 101% | SK-OV-3 ovarian 110% | IGROV1 ovarian 118% | OVCAR-3 ovarian 146% | HS 578T breast 86.7% | NCI/ADR-RES ovarian 101% | T-47D breast 107% | BT-549 breast 94% | MDA-MB-435 melanoma 93% | SW-620 colon 101% | MCF7 breast 103% | HCT-116 colon 99.2% | HCC-2998 colon 110% | KM12 colon 95.7%

CCOc1ccc(/C=N/Nc2cc(C)nc3ccc(Cl)cc23)cc1
active: RPMI-8226 leukemia -1.34% | OVCAR-3 ovarian -16.3% | SW-620 colon -72.8% | MCF7 breast 1.28% | HCT-116 colon -75.3%
inactive: OVCAR-8 ovarian 45.2% | OVCAR-5 ovarian 79.2% | OVCAR-4 ovarian 56.8% | SK-OV-3 ovarian 84.1% | IGROV1 ovarian 45.4% | HS 578T breast 92.3% | NCI/ADR-RES ovarian 45.9% | T-47D breast 60.3% | BT-549 breast 80.6% | MDA-MB-435 melanoma 40.9% | HCC-2998 colon 27.5% | KM12 colon 33.3%

O=C(OCc1nc2nc(Cl)nc(N3CCOCC3)c2[nH]1)n1ccnc1
active: RPMI-8226 leukemia -35.7% | OVCAR-8 ovarian -44.9% | OVCAR-4 ovarian -38.3% | IGROV1 ovarian 2.36% | OVCAR-3 ovarian -84.9% | HS 578T breast 5.43% | NCI/ADR-RES ovarian 6.27% | T-47D breast -49.2% | BT-549 breast 9.52% | MDA-MB-435 melanoma -55.1% | SW-620 colon -59.1% | MCF7 breast 4.72% | HCT-116 colon -82.4%
inactive: OVCAR-5 ovarian 22.3% | SK-OV-3 ovarian 46.2% | HCC-2998 colon 65.3% | KM12 colon 13.7%

O=c1[nH]nc(-c2ccc(Cl)cc2)cc1Cc1cccc([N+](=O)[O-])c1
inactive: RPMI-8226 leukemia 51.6% | OVCAR-8 ovarian 101% | OVCAR-5 ovarian 107% | OVCAR-4 ovarian 80% | SK-OV-3 ovarian 88.8% | IGROV1 ovarian 82.4% | OVCAR-3 ovarian 101% | HS 578T breast 49.1% | NCI/ADR-RES ovarian 101% | T-47D breast 85.2% | BT-549 breast 133% | MDA-MB-435 melanoma 112% | SW-620 colon 101% | MCF7 breast 84.8% | HCT-116 colon 100% | HCC-2998 colon 130% | KM12 colon 93.3%

COc1cc2oc(-c3cccc(C(=O)Nc4ccc(Cl)cc4)c3)cc(=O)c2c(OC)c1OC
inactive: OVCAR-8 ovarian 23.5% | OVCAR-5 ovarian 57.5% | OVCAR-4 ovarian 60.5% | SK-OV-3 ovarian 33.6% | IGROV1 ovarian 25.5% | OVCAR-3 ovarian 43.1% | HS 578T breast 33% | NCI/ADR-RES ovarian 26.2% | T-47D breast 24.2% | BT-549 breast 38.5% | MDA-MB-435 melanoma 37.5% | SW-620 colon 50.4% | MCF7 breast 17.2% | HCT-116 colon 15.3% | HCC-2998 colon 22.6% | KM12 colon 26.3%
active: RPMI-8226 leukemia -18.3%

CCN(CCNc1cc(OC)cc2cccnc12)CCc1ccccc1
active: MCF7 breast 0.943%
inactive: RPMI-8226 leukemia 81.6% | OVCAR-8 ovarian 85.2% | OVCAR-5 ovarian 93.9% | OVCAR-4 ovarian 19.1% | SK-OV-3 ovarian 74.6% | IGROV1 ovarian 94.6% | OVCAR-3 ovarian 79% | HS 578T breast 85.6% | NCI/ADR-RES ovarian 81.1% | BT-549 breast 87.6% | MDA-MB-435 melanoma 104% | SW-620 colon 70.7% | HCT-116 colon 59.8% | HCC-2998 colon 88.5% | KM12 colon 85.6%

CCOC(=O)C1=C(C)NC(C)=C(C(=O)OCC)C1c1cc(Br)c(O)c(OC)c1
active: HS 578T breast 4.37% | NCI/ADR-RES ovarian -14.5% | MDA-MB-435 melanoma -33.7%
inactive: RPMI-8226 leukemia 29.9% | OVCAR-8 ovarian 25.2% | OVCAR-5 ovarian 66.7% | OVCAR-4 ovarian 47.4% | SK-OV-3 ovarian 16.9% | IGROV1 ovarian 49.9% | T-47D breast 43.8% | BT-549 breast 15.3% | SW-620 colon 24.6% | MCF7 breast 29.3% | HCT-116 colon 24.5% | HCC-2998 colon 63.6% | KM12 colon 23.6%

BrC(Br)(Br)c1cnc2ccccc2n1
inactive: RPMI-8226 leukemia 41.8% | OVCAR-8 ovarian 45.4% | OVCAR-5 ovarian 60.3% | OVCAR-4 ovarian 44.1% | SK-OV-3 ovarian 69.4% | IGROV1 ovarian 51.9% | HS 578T breast 66.7% | NCI/ADR-RES ovarian 44.3% | BT-549 breast 74.4% | MDA-MB-435 melanoma 36.5% | MCF7 breast 25.8% | HCC-2998 colon 43.8% | KM12 colon 42.7%
active: OVCAR-3 ovarian -27.5% | SW-620 colon -65% | HCT-116 colon -40.3%

Cc1[nH]n(-c2cccc(Cl)c2)c(=O)c1/C=C1\C=Nc2ccc(Br)cc21
inactive: RPMI-8226 leukemia 14.1% | OVCAR-5 ovarian 30.5% | IGROV1 ovarian 19.3% | NCI/ADR-RES ovarian 16.3% | BT-549 breast 41.5% | MDA-MB-435 melanoma 43.9% | SW-620 colon 17.2% | MCF7 breast 33.9% | HCC-2998 colon 63.5% | KM12 colon 47.2%
active: OVCAR-4 ovarian -89.9% | SK-OV-3 ovarian -25% | OVCAR-3 ovarian -47.2% | HS 578T breast 0.668% | T-47D breast -47.4% | HCT-116 colon -76%

COc1ccc(C2CC(n3nnnc3-c3ccccc3)=NN2)cc1 (configuration not stated)
inactive: RPMI-8226 leukemia 62.5% | OVCAR-8 ovarian 61.6% | OVCAR-5 ovarian 66.4% | IGROV1 ovarian 64.8% | OVCAR-3 ovarian 75.1% | HS 578T breast 99% | NCI/ADR-RES ovarian 49.9% | MDA-MB-435 melanoma 50.1% | SW-620 colon 50.6% | MCF7 breast 62% | HCT-116 colon 50.7% | HCC-2998 colon 72.3% | KM12 colon 49.3%
